This is an account of results in PubChem BioAssay.

Molecules are shown by their SMILES.

A short description of the first experiment: COS7 lysate on small-molecule microarray, probe aHis, 635 nm (AID 1123).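 Note: z-score combines 667nm fluorescence intensity with signal-to-noise per printed compound spot.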 Conditions: COS7 cell lysate, fluorescence, higher = more signal.
`O=C(NN=C1C[C@@H](O)[C@@H](O)[C@@H]2[C@@H]3C(=O)N(c4ccc(F)cc4F)C(=O)[C@@H]3CC[C@@H]12)OCc1ccccc1` yielded a composite z-score of 0.229.
The compound `CCOC(=O)[C@H](Cc1ccccc1)NC(=O)CCC1CC(OC(=O)NCc2ccc3c(c2)OCO3)CC2(CCCC(COC(=O)NCc3cccc(C(F)(F)F)c3)O2)O1` (some centres not stated) gave a composite z-score of 0.287.
As for `C[C@@H](c1ccccc1)N1C(=O)[C@H]2[C@H]3[C@H](O)C=CC(=O)[C@@H]3CC[C@H]2C1=O`, the composite z-score is -0.263.
On the same count and under the same terms, as for `Cc1cc2c(c(=O)o1)[C@H](O)[C@H]1O[C@H]1C2=O`, the figure is -0.682; as for `COc1ccc(COC(=O)NN=C2C[C@@H](O)[C@@H](O)[C@@H]3[C@@H]4C(=O)N(c5ccc(F)cc5F)C(=O)[C@@H]4CC[C@@H]23)cc1`, -0.413.
Still for that read-out and setting: as for `CO[C@@H]1COC(=O)CCC[C@@H](C)[C@H](OC)COC(=O)CCC[C@H]1C`, the figure is -0.307; as for `O=C1C[C@@H](O)[C@@H](O)[C@@H]2[C@@H]3C(=O)N(Cc4ccc5c(c4)OCO5)C(=O)[C@@H]3CC[C@@H]12`, 0.0971; as for `CC=CC1=C(CO)[C@H](O)[C@H]2O[C@H]2[C@H]1O`, -0.188.
`CC(C)[C@H](NC(=O)OC(C)(C)C)[C@@H](O)CC(=O)OC(C)(C)C` registered a composite z-score of -0.361.
Still for that read-out and setting: then `CO[C@H]1COC(=O)[C@@H]2CCCN2C(=O)CC=C[C@@H](C)[C@H](OC)COC(=O)CC=C[C@@H]1C`, with -0.0693; and `COC(=O)[C@H](C)NC(=O)CCC1CC(OC(=O)NCCc2ccc(F)cc2)CC2(CCCC(COC(=O)NCCc3ccc(Cl)cc3)O2)O1` (some centres not stated), with 0.925.
On the same count and under the same terms, as for `CC(C)=CCCC(C)=CCON=C1[C@H]2CCn3c(=O)n(C)c(=O)n3[C@H]2[C@H](O)[C@@H]2O[C@H]12`, the figure is 0.482; as for `O=C(NN=C1C[C@@H](O)[C@@H](O)[C@@H]2[C@@H]3C(=O)N(c4cccc(Oc5ccccc5)c4)C(=O)[C@@H]3CC[C@@H]12)OCc1ccccc1`, 0.36.
The same measure, in the same setting: then `CC(=O)OC[C@H]1O[C@H](C#CCCCc2ccccc2)C=C[C@@H]1OC(C)=O`, with 0.622.
Turning to `CC(CCN1CCc2nc(-c3ccccc3)c(-c3ccccc3)cc2C1)=NO[C@H](C)c1cn([C@@H]2COC[C@H]2O)nn1`, the composite z-score stood at 0.507.
Regarding `O[C@@H](Cc1ccccc1)[C@H]1C2C=CCCC(c3ccccc3)=C2CN1Cc1cccc(Cl)c1` (some centres not stated), the composite z-score was 0.981.
The same measure, in the same setting: as for `COc1ccc([Si](C)(C)[C@H]2[C@H](CCO)O[C@@]3(C(=O)N(Cc4cccc(NC(=O)[C@H](C)O)c4)c4ccccc43)[C@@H]2C)cc1`, the figure is 1.55; as for `O=C1NC(=O)C2C1C=CC(C(O)Cc1ccccc1)N2Nc1ccccn1` (configuration not stated), 1.87; as for `CC(CCC(=O)OC[C@H]1O[C@H](C#Cc2ccccc2)C=C[C@@H]1Oc1ccc(C)cc1)=NOC[C@@H](O)COCc1ccco1`, -0.128.
Same read-out and setting: then `CC1CC/C=C\[C@H]2OC34C=CCN(Cn5nnc6ccccc65)C(=O)[C@H]3N(CCO)C(=O)[C@@H]4C2C(=O)O1` (some centres not stated), with 2.59; and `CCOC(=O)CCN1C(=O)[C@H]2[C@H]3[C@H](O)[C@H](O)CC(=NNC(=O)OCc4ccc(OC)cc4)[C@@H]3CC[C@H]2C1=O`, with 1.31; and `CCN1C(=O)[C@H]2[C@H]3[C@H](O)[C@H](O)CC(=NOC(C)CN4CCCCc5nc(C)c(C)cc54)[C@@H]3CC[C@H]2C1=O` (some centres not stated), with -0.144.
Still for that read-out and setting: as for `C#CCCCON=C1C[C@@H](O)[C@@H](O)[C@@H]2[C@@H]3C(=O)N(CCC(=O)OCC)C(=O)[C@@H]3CC[C@@H]12`, the figure is 0.166.
Consider `CCN1C(=O)[C@H]2[C@H]3[C@H](O)[C@H](O)CC(=NO[C@@H]4O[C@H](CO)[C@@H](O)[C@H](O)[C@H]4O)[C@@H]3CC[C@H]2C1=O`, for which the composite z-score is -1.22.
The same measure, in the same setting: as for `COCC1=C2[C@@H](CCc3ccccc3)OB(O)C[C@@H]2n2c(=O)n(-c3ccccc3)c(=O)n2C1`, the figure is -0.0955; as for `CN1C(=O)C2C=CC(C(O)c3ccc(Br)cc3)N(N(c3ccccc3)c3ccccc3)C2C1=O` (configuration not stated), 1.04.
The same measure, in the same setting: then `CC(CCN1CCCCc2nc(C)c(C)cc21)=NOC(C)CN1CCCCc2nc(C)c(C)cc21` (configuration not stated), with 1.12.

The next experiment in a line: probe aLAP1 signal on lysate-treated microarray – cell lysate, small-molecule microarray, COS7 lysate, primary screen (AID 1124).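 Note: lysate comes from COS7 cells expressing LAP1 and is applied at 0.3 µg/mL; score merges spot fluorescence near 667 nm with signal-to-noise over triplicate slides.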 Conditions: probe aLAP1, fluorescence, higher = more signal.
For the compound `CO[C@@H]1COC(=O)[C@@H]2CCCN2C(=O)[C@@H](C)COC(=O)[C@H](COCc2ccccc2)NC(=O)CC=C[C@H]1C`, the composite z-score is -0.0015.
In turn, `C#CCCCON=C1C[C@@H](O)[C@@H](O)[C@@H]2[C@@H]3C(=O)N([C@@H](C)c4ccccc4)C(=O)[C@@H]3CC[C@H]12` had a composite z-score of 0.0595.
On the same count and under the same terms, then `COCCCNC(=O)[C@@]1(C)c2ccccc2C(=O)N(Cc2ccc(OC(F)(F)F)cc2)[C@H]1c1ccc(CO)cc1`, with 0.884.
The same measure, in the same setting: then `C=COC[C@H]1CN2[C@@H](CC[C@@H](C)[C@@H]2c2ccc(Br)cc2)C(=O)O1`, with 0.446.
On the same count and under the same terms, as for `CC(CCN1CCCCc2nc(C)c(C)cc21)=NOC(C)CN1CCCc2nc(C)c(C)cc21` (configuration not stated), the figure is 0.257; as for `CC(C)=NOCc1ccc(-c2cc(-c3ccccc3)no2)cc1`, 0.0863; as for `CCc1cc2c(nc1CC)CCN(CCC(C)=NOC[C@@H](O)[C@H]1O[C@@H]3OC(C)(C)O[C@@H]3[C@H]1O)C2`, -0.0959.
`COc1cccc([C@H]2Oc3ccc(OC)cc3C(=NO[C@H](C)c3cn([C@@H]4COC[C@H]4O)nn3)[C@@H]2O)c1` returned a composite z-score of -0.358.
On the same count and under the same terms, as for `O=C(NN=C1C[C@@H](O)[C@@H](O)[C@@H]2[C@@H]3C(=O)N(c4ccc(F)cc4F)C(=O)[C@@H]3CC[C@@H]12)OCc1ccccc1`, the figure is 0.3; as for `CCOC(=O)[C@H](Cc1ccccc1)NC(=O)CCC1CC(OC(=O)NCc2ccc3c(c2)OCO3)CC2(CCCC(COC(=O)NCc3cccc(C(F)(F)F)c3)O2)O1` (some centres not stated), -0.0375.
`C[C@@H](c1ccccc1)N1C(=O)[C@H]2[C@H]3[C@H](O)C=CC(=O)[C@@H]3CC[C@H]2C1=O` yielded a composite z-score of 0.146.
Regarding `Cc1cc2c(c(=O)o1)[C@H](O)[C@H]1O[C@H]1C2=O`, the composite z-score is -0.106.
`COc1ccc(COC(=O)NN=C2C[C@@H](O)[C@@H](O)[C@@H]3[C@@H]4C(=O)N(c5ccc(F)cc5F)C(=O)[C@@H]4CC[C@@H]23)cc1` came in with a composite z-score of -0.2.
As for `CO[C@@H]1COC(=O)CCC[C@@H](C)[C@H](OC)COC(=O)CCC[C@H]1C`, the composite z-score is -0.0693.
Same read-out and setting: then `O=C1C[C@@H](O)[C@@H](O)[C@@H]2[C@@H]3C(=O)N(Cc4ccc5c(c4)OCO5)C(=O)[C@@H]3CC[C@@H]12`, with -0.0553; and `CC=CC1=C(CO)[C@H](O)[C@H]2O[C@H]2[C@H]1O`, with -0.182.
On the same count and under the same terms, as for `CC(C)[C@H](NC(=O)OC(C)(C)C)[C@@H](O)CC(=O)OC(C)(C)C`, the figure is -0.202; as for `CO[C@H]1COC(=O)[C@@H]2CCCN2C(=O)CC=C[C@@H](C)[C@H](OC)COC(=O)CC=C[C@@H]1C`, 0.0482; as for `COC(=O)[C@H](C)NC(=O)CCC1CC(OC(=O)NCCc2ccc(F)cc2)CC2(CCCC(COC(=O)NCCc3ccc(Cl)cc3)O2)O1` (some centres not stated), 0.0391.
On the same count and under the same terms, then `CC(C)=CCCC(C)=CCON=C1[C@H]2CCn3c(=O)n(C)c(=O)n3[C@H]2[C@H](O)[C@@H]2O[C@H]12`, with 0.644; and `O=C(NN=C1C[C@@H](O)[C@@H](O)[C@@H]2[C@@H]3C(=O)N(c4cccc(Oc5ccccc5)c4)C(=O)[C@@H]3CC[C@@H]12)OCc1ccccc1`, with -0.0773; and `CC(=O)OC[C@H]1O[C@H](C#CCCCc2ccccc2)C=C[C@@H]1OC(C)=O`, with 0.46.
In turn, `CC(CCN1CCc2nc(-c3ccccc3)c(-c3ccccc3)cc2C1)=NO[C@H](C)c1cn([C@@H]2COC[C@H]2O)nn1` displayed a composite z-score of 0.222.
Same read-out and setting: as for `O[C@@H](Cc1ccccc1)[C@H]1C2C=CCCC(c3ccccc3)=C2CN1Cc1cccc(Cl)c1` (some centres not stated), the figure is 0.466; as for `COc1ccc([Si](C)(C)[C@H]2[C@H](CCO)O[C@@]3(C(=O)N(Cc4cccc(NC(=O)[C@H](C)O)c4)c4ccccc43)[C@@H]2C)cc1`, 0.335.
Same read-out and setting: then `O=C1NC(=O)C2C1C=CC(C(O)Cc1ccccc1)N2Nc1ccccn1` (configuration not stated), with 0.12.
Same read-out and setting: then `CC(CCC(=O)OC[C@H]1O[C@H](C#Cc2ccccc2)C=C[C@@H]1Oc1ccc(C)cc1)=NOC[C@@H](O)COCc1ccco1`, with -0.547; and `CC1CC/C=C\[C@H]2OC34C=CCN(Cn5nnc6ccccc65)C(=O)[C@H]3N(CCO)C(=O)[C@@H]4C2C(=O)O1` (some centres not stated), with 1.06.
The compound `CCOC(=O)CCN1C(=O)[C@H]2[C@H]3[C@H](O)[C@H](O)CC(=NNC(=O)OCc4ccc(OC)cc4)[C@@H]3CC[C@H]2C1=O` had a composite z-score of -0.239.
Same read-out and setting: as for `CCN1C(=O)[C@H]2[C@H]3[C@H](O)[C@H](O)CC(=NOC(C)CN4CCCCc5nc(C)c(C)cc54)[C@@H]3CC[C@H]2C1=O` (some centres not stated), the figure is 0.0096.
Same read-out and setting: then `C#CCCCON=C1C[C@@H](O)[C@@H](O)[C@@H]2[C@@H]3C(=O)N(CCC(=O)OCC)C(=O)[C@@H]3CC[C@@H]12`, with 1.05; and `CCN1C(=O)[C@H]2[C@H]3[C@H](O)[C@H](O)CC(=NO[C@@H]4O[C@H](CO)[C@@H](O)[C@H](O)[C@H]4O)[C@@H]3CC[C@H]2C1=O`, with -0.378; and `COCC1=C2[C@@H](CCc3ccccc3)OB(O)C[C@@H]2n2c(=O)n(-c3ccccc3)c(=O)n2C1`, with 0.0421.
`CN1C(=O)C2C=CC(C(O)c3ccc(Br)cc3)N(N(c3ccccc3)c3ccccc3)C2C1=O` (configuration not stated) yielded a composite z-score of -0.068.
On the same count and under the same terms, as for `CC(CCN1CCCCc2nc(C)c(C)cc21)=NOC(C)CN1CCCCc2nc(C)c(C)cc21` (configuration not stated), the figure is 0.858.
